PubChem BioAssay (NCI)
Compounds without any hit were thinned out: in the full panel of roughly 83,000, 20% have a hit.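 Step 1: grow cells in 96-well plates. Step 2: add test compound at a single concentration. Step 3: incubate 48 h. Step 4: record percent growth.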 Values without a mark were called inactive. The source made the active and inactive calls. How the source made its calls: active means growth percent below 10; inactive means the rest.

Tests used:
Assay in all cases: NCI-60 one-dose screen, 48 h (100 = growth as untreated, 0 = no growth, -100 = all killed)
[1] = tested on: T-47D breast; conditions: 10 µM unless noted
[2] = tested on: BT-549 breast; conditions: 10 µM unless noted
[3] = tested on: MDA-MB-435 melanoma; conditions: 10 µM unless noted
[4] = tested on: SW-620 colon; conditions: 10 µM unless noted
[5] = tested on: MCF7 breast; conditions: 10 µM unless noted
[6] = tested on: HCT-116 colon; conditions: 10 µM unless noted
[7] = tested on: HCC-2998 colon; conditions: 10 µM
[8] = tested on: KM12 colon; conditions: 10 µM unless noted

| SMILES | growth [1] | growth [2] | growth [3] | growth [4] | growth [5] | growth [6] | growth [7] | growth [8] |
| --- | --- | --- | --- | --- | --- | --- | --- | --- |
| COC(=O)[C@]12CC[C@@H](C)[C@H](C)[C@@H]1C1=CC[C@@H]3[C@@]4(C)C(c5cnco5)=C[C@@](C)(CO)C4=CC[C@@]3(C)[C@]1(C)CC2 | 14.7% | 56.4% | 60.5% | 50.9% | 37.1% | 22.6% | 45.5% | 37.2% |
| C[C@@H](C[C@H](CCO)c1cc(C(F)(F)F)cc(C(F)(F)F)c1)c1ccc2ccccc2c1 | 55.2% | 102% | 38.8% | 88.7% | 78.9% | 67.6% | 86.1% | 71.3% |
| COc1cc(N2CCC(N3CCN(C)CC3)CC2)ccc1Nc1ncnc(Nc2ccccc2S(=O)(=O)C(C)C)n1 | 74.7% | 104% | 108% | 100% | 88.6% | 88.2% | 97.3% | 109% |
| CNC(=O)c1cnc(C)nc1-c1cc(C(C)(C)C)c(O)c(C(C)(C)C)c1 | 99.3% | 101% | 98.5% | 112% | 93.4% | 96.3% | 127% | 96.4% |
| Cc1ccsc1C(NC(=O)c1ccccc1)c1cc(Cl)c2cccnc2c1O (stereo not given) | 24.1% | 35.4% | 30.5% | 18.8% | 21.8% | 13.7% | 45% | 22% |
| Cc1cc2c(F)c(Oc3ncnn4cc(OC[C@@H](C)OC(=O)[C@H](C)N)c(C)c34)ccc2[nH]1 | 70.5% | 80.8% | 28.6% | 20.3% | 39.6% | 19.3% | 37.5% | 35.1% |
| O=C(Cn1ccc2ccccc21)Nc1ccc(-c2nc3ccccc3s2)cc1 | 90.6% | 105% | 104% | 106% | 38.2% | 102% | 103% | 106% |
| CCN1CCN(Cc2ccc(Cc3ncc(F)c(-c4cc(F)c5nc(C)n(C(C)C)c5c4)n3)nc2)CC1 | 65.2% | 61% | 45.9% | -5.5% (active) | 25.1% | 5.58% (active) | 54.7% | 28% |
| NC(=O)N1N=C(c2ccc(Cl)cc2)CC1c1cn(-c2ccccc2)nc1-c1ccc(Cl)cc1 (stereo not given) | 45.6% | 98.9% | 75.2% | 84.8% | 63.7% | 31.9% | 78.6% | 62.7% |
| CCCCCCC1(/C=N/NC(N)=O)NC(=O)NC1=O (stereo not given) | 87.8% | 94.1% | 101% | 104% | 91.2% | 84.2% | 94.5% | 97% |
| Nc1c(C(=O)c2ccccc2)sc2nc(-c3cccs3)cc(-c3cccs3)c12 | 36% | 50.9% | -14.4% (active) | 28.8% | 45.9% | 16.8% | 72.1% | 29.1% |
| COc1cc2c(Oc3ccc(NC(=O)C4(C(=O)Nc5ccc(F)cc5)CC4)cc3F)ccnc2cc1OCCCN1CCOCC1 | 0.289% (active) | 17.8% | -75.1% (active) | -31.4% (active) | -22.2% (active) | -61.2% (active) | 7.76% (active) | 0.619% (active) |
| N#Cc1ccc(-n2nnc3ccccc32)cc1C#N | 86.3% | 106% | 85.3% | 94.4% | 82% | 102% | 104% | 96.4% |
| COc1cc2cc(NCc3ccc(F)cc3)nc(C)c2cc1OC | 53.2% | 29% | 24.6% | 21.8% | 68.6% | 9.34% (active) | 42.3% | 42.3% |
| CC1(O)CCC(Nc2cc(-c3ccc(C(F)(F)F)cc3)c(C#N)c3nc4ccccc4n23)CC1 (stereo not given) | 53% | 38.2% | 64.7% | 90.5% | 43.9% | 53.6% | 86.5% | 68.7% |
| Cn1nccc1Nc1nccc(-c2ccn([C@H](CO)c3ccc(Cl)c(F)c3)c(=O)c2)n1 | 104% | 93.6% | 55.4% | 62.7% | 93.1% | 52.5% | 36.9% | 82.8% |
| COc1cc2c(Nc3ccc(Br)cc3F)ncnc2cc1OCC1CCN(C)CC1 | -22.9% (active) | 42.9% | -42.8% (active) | 31.8% | 31.3% | 24.3% | 19.3% | 38.1% |
| Cc1cc(Nc2ncc(Cl)c(Nc3ccccc3S(=O)(=O)C(C)C)n2)c(OC(C)C)cc1C1CCNCC1 | -77.7% (active) | -78.4% (active) | -100% (active) | -92.7% (active) | -73.7% (active) | -97.5% (active) | -93% (active) | -95.8% (active) |
| CC1(COc2ccc3c(c2)ncn3-c2ccc3cccc(N4CCC(N)CC4)c3n2)COC1 | 81.7% | 43.1% | 65.5% | 1.95% (active) | -10.1% (active) | -45.6% (active) | 31.2% | 6.35% (active) |
| CNC(=O)c1cc(Oc2cccc3nc(Nc4ccc(Cl)c(F)c4)ccc23)ccn1 | 51.3% | 63.8% | 86.4% | 82% | 76.2% | 45.4% | 82.5% | 84.4% |
| Cc1nn(-c2nc3ccccc3[nH]2)c2c1C(c1ccc(OCc3ccc(F)cc3)cc1)CC(=O)N2 (stereo not given) | 71.3% | 58.4% | 44.7% | 80.2% | 81.4% | 73.4% | 99.3% | 41.5% |
| c1cc(OCCN2CCCCC2)cc(-c2n[nH]c3ccc(-c4ncn[nH]4)cc23)c1 | 68.3% | 70.3% | 42.1% | 35.6% | 57.9% | 28.7% | 66.7% | 39.6% |
| Nc1c2c(c(O)c3c1=C(CO)C=N3)=NCCS2=O (stereo not given) | -42.6% (active) | -74.4% (active) | -82.7% (active) | -18% (active) | -50.6% (active) | -49.3% (active) | -87.8% (active) | -27.7% (active) |
| COc1cc2c(cc1OCCCN1Cc3ccc(OCCCCC(=O)N4CCC(CCN5CCCC5)CC4)cc3C1)N=C(N)C21CCCC1 | 56.2% | 63.4% | 81.5% | 66.4% | 58.5% | 68.1% | 101% | 78.5% |
| Cc1sc2c(c1C)c(=O)nc1c(-c3nc(-c4ccccc4)cs3)n[nH]n12 | 83.9% | 110% | 107% | 97.3% | 91.2% | 100% | 101% | 99.4% |
| CC[n+]1c(/C=C/C=C2\N(C)c3ccccc3C2(C)C)sc2ccccc21 | 4.61% (active) | -2.69% (active) | 4.07% (active) | 17% | -26.9% (active) | 7.25% (active) | 32.2% | 3.17% (active) |
| Cn1ncc(Cl)c1-c1cc(C(=O)N[C@H](CN)Cc2ccc(F)c(F)c2)oc1Cl | -50.7% (active) | -66.4% (active) | -59.8% (active) | 27.9% | -28.5% (active) | -28.3% (active) | -89.9% (active) | -39.2% (active) |
| C=CC(=O)N1CCC(Oc2cc3c(Nc4ccc(Cl)c(Cl)c4F)ncnc3cc2OC)CC1 | -4.87% (active) | 8.14% (active) | -34.7% (active) | 32.8% | 26.8% | 21.8% | 67.1% | 30.6% |
| COC(=O)[C@H](Cc1ccc(O)cc1)NC(=O)[C@@H](OC)[C@@H]1Cc2cc3cc(OC4CC(OC5CC(O)C(O)C(C)O5)C(O)C(C)O4)c(C)c(O)c3c(O)c2C(=O)[C@H]1OC1CC(OC2CC(OC3CC(C)(O)C(O)C(C)O3)C(O)C(C)O2)C(O)C(C)O1 (stereo not given in full) | 4.63% (active) | -36.9% (active) | -26.8% (active) | 11.3% | 8.15% (active) | 4.11% (active) | -67% (active) | 5.68% (active) |
| O=c1nc2c(-c3nc4ccccc4s3)n[nH]n2c2sc3c(c12)CCCC3 | 78.9% | 94.1% | 110% | 100% | 89.1% | 89.1% | 103% | 96.7% |
